Pf Dd2 growth – Plasmodium falciparum Dd2 growth inhibition. P. falciparum Dd2 growth, SYBR Green, 72 h. Potency, µM (titrated, usually from 28.9 µM), for the others: at the highest dose activity, negative = inhibition, actives largely listed as inhibitors. 120,000 tested, 4.3% active; active means well fitted inhibition curve with a large enough effect;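 further: plate controls were DMSO vehicle for no effect and reference drug for full effect; nearly all actives have a fitted effect of over 65% in size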
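Infected erythrocytes (Dd2, 0.3% parasitemia, 2.5% hematocrit final) are added to compound in RPMI-1640/Albumax II medium, grown 72 h at 37C in low oxygen, then lysed with saponin/Triton-X containing SYBR Green and read by fluorescence.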
The depositor's hits bear a star; i = inactive; [ ] = another dose, or the depositor's remark. Many of the other results were omitted from the sample, so hits are more common in it than they were. Potency means the concentration at half of the fitted maximal effect.

SMILES | Pf Dd2 growth
COc1cccc(NC(=O)CSc2nc(-c3ccccc3)nc3c2Cc2cc(Cl)ccc2O3)c1 | 25.0%
CCc1ccccc1NC(=O)c1sc2nc(C)cc(COC)c2c1N | -9.4%
O=C1CC2(CCN([S+](=O)([O-])c3cccc(C(F)(F)F)c3)CC2)Oc2ccccc21 | i
CC1CCCCN1CCCNC(=O)Cn1ncc2c3ccccc3n(Cc3ccccc3F)c2c1=O (stereo not given) | 5.01µM*
Cc1nnc2n1CCC(NC(=O)c1ccsc1)CC2 (stereo not given) | 25.8%
CC(C)c1nnc(C2CN(C(=O)c3ccoc3)CC23CCOCC3)o1 (stereo not given) | -9.1%
COc1cccc([C@@H]2CCN(Cc3cn[nH]c3C(=O)O)C[C@H]2O)c1 | -2.9%
CN(C)c1nc(NC2CC(c3cc(=O)[nH]c(C4CC4)n3)C2)ncc1F (stereo not given) | i
COc1cccc(N2CCN(C(=O)COc3ccc(NC(=O)C4CC4)cn3)CC2)c1 | -23.8%
COc1ccc(F)cc1-c1ccc(C=O)cc1 | 3.0%[44.1 µM]
CC(Oc1ccc(CN2CCN(CCS(C)(=O)=O)CC2)cc1)C(=O)O (stereo not given) | 4.2%
COc1ccc(CN2CCC(CO)(CN3CCCC3)CC2)cc1C | i
O=C(Nc1cccc(O)c1)c1cc(-c2ccccc2F)no1 | -13.0%
CC(C)CC(=O)N[C@H](C)c1onc(-c2ccc(Cl)cc2)c1C(=O)O | -1.7%[44.1 µM]
Cc1noc([C@@H]2CNC[C@H]2CO)n1 | i
CNc1ccc(-c2noc([C@@H]3CCCN3Cc3cccc(OC)c3)n2)cn1 | -7.9%[44.1 µM]
O=C1c2ccccc2CN1C1CCN(CC2CC2)CC1 | 3.5%[44.1 µM]
COc1ccc(Cl)cc1-n1c(/C=C/c2cccc3ccccc23)nc2ccccc2c1=O | 9.2%
Cc1cccc(C)c1-n1ncc(C(=O)O)c1C1CCN(C(=O)OC(C)(C)C)CC1 | -2.0%
CCCN1CCC2(CC1)Cc1ccccc1CN(C(=O)C(C)C)C2 | -16.3%
CCOc1cc(C(=O)N2CCC(Cc3nc(-c4ccc(F)cc4)no3)CC2)cc(OCC)c1OCC | -12.6%
N#Cc1ccc(CN2C3CCC2CN(C(=O)Nc2ccccc2F)C3)cc1 | -2.3%
Cc1ccccc1-c1nc2cc(NC(=O)Cc3ccc(Cl)cc3)ccc2o1 | 3.0%
CCc1ccc(-c2nc3c(c(SCc4ccccc4F)n2)Cc2c(CO)cnc(C)c2O3)cc1 | -10.3%
CCOc1ccccc1C(=O)N1CCN(CCc2ccccn2)CC1 | 3.98µM*
SMILES | Pf Dd2 growth
CC(C)N1CC2CCC(C1)N2CC1CCCC1 | -37.6%[44.1 µM]
COCCc1nncn1C1CCN(S(=O)(=O)c2cccc(F)c2)CC1 | -3.7%
C[S+](=O)([O-])Nc1cccc(Nc2cnc3ccc(-c4ccccc4)nn23)c1 | 12.6µM*
CCOC(=O)N1CCc2c(sc(NCc3ccc(N(CC)CC)cc3)c2C(=O)Nc2cc(OC)ccc2OC)C1 | 7.94µM*
CCOc1ccccc1C(=O)N1CC[C@@H]2CN(S(C)(=O)=O)[C@@H]2C1 | i
CN1CC[C@H]2CN(C(=O)COCc3nc4ccc(F)cc4[nH]3)C[C@H]21 | -17.6%
Cc1nn(-c2ccc(C(F)(F)F)cc2)c(C)c1[C@@H]1C=C[C@@H](NS(=O)(=O)c2ccccc2)C1 | i
CCOc1cc(=O)n2c(c1C(=O)Nc1ccc(C)cc1Cl)CCCC2 | 44.1%
Cc1ccc(CN2C(=O)c3ccccc3Sc3ccc(C(=O)NC4CCCC4)cc32)cc1 | -4.7%
CN1[C@@H](CCC(=O)NCc2cccs2)CNC(=O)[C@@H]2[C@H]1CCN2CC1CC1 | -4.1%[44.1 µM]
O=C(NCCN1CCCCC1)C1Cn2cccc2C(=O)N1Cc1cccnc1 (stereo not given) | 2.5%
COc1ccc(/C=C/C(=O)Nc2cccc(F)c2)cc1 | i
Cc1cccc(CC(=O)N2CCC3(CC2)CC(OCC2CC2)CCO3)c1 (stereo not given) | -5.2%
O=C1CC(C(=O)O)C2(CCN(C(=O)c3ccc4c(c3)OCO4)CC2)N1 (stereo not given) | 4.7%
COc1ccc(C(=O)NCCn2cc(SCC(=O)Nc3ccc4c(c3)OCCO4)c3ccccc32)cc1OC | i
CN(C)C[C@@H]1CN(S(C)(=O)=O)C[C@H]1NC(=O)c1cncn1C | i
Cc1ccc(CNC(=O)CCC[C@@H]2[C@H]3CCCN4CCC[C@@H](CN2Cc2ccccc2)[C@@H]34)o1 | 3.55µM*
Cn1nc(C(=O)NCCc2noc(-c3ccncc3)n2)c2ccccc21 | -19.0%
O=C1CCN(C2CCCC2)CCCC(c2nc(-c3cccnc3)no2)CCN1 (stereo not given) | 0.708µM*
COCC1CN(C(C)=O)CC12CCN(Cc1ccc(Cl)cc1)CC2 (stereo not given) | 9.9%
COc1ccc(-c2nn3c(=O)cc(CN4CCN(C(=O)/C=C/c5ccccc5)CC4)nc3s2)cc1 | -19.8%
